Measured values from PubChem BioAssay (NCI).
The panel holds about 79,000 compounds, 15% with a hit somewhere; the sample as a whole holds those more often. Calls of active or inactive are those of the source. Cut-off read from the data, not from the text of the source: active = growth inhibition above about 70%; inactive = the rest.

Test: NCI Yeast Anticancer Drug Screen. Data for the CLN2oe strain (AID 163);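 note: 0% = growth of vehicle-only control cultures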
Conditions: S. cerevisiae CLN2oe strain, hits give high values
Experimental: Growth inhibition of yeast strains with defined genetic alterations is measured as a screen for potential anti-cancer activity. Selected strains with alterations in DNA damage repair or cell cycle control were exposed to compounds and growth inhibition was measured relative to vehicle treated controls. The strain used in this assay is CLN2oe

Measured: growth inhibition

Oc1ccc2nc3ccccc3nc2c1
inactive: at 1.2 µM 4% | at 3.7 µM 2% | at 11.0 µM 11% | at 33.0 µM 22% | at 100.0 µM 67%

CO[C@H](/C(C)=C/C=C/C(C)=C/c1coc(C)n1)[C@H](C)[C@H]1C[C@@H](O)[C@@]2(C)O[C@H]2/C=C/[C@@H](C)[C@@H]2C[C@@H](CC(=O)O2)C[C@H]2O[C@@H]2C(=O)O1
inactive: at 1.2 µM -24% | at 3.7 µM -17% | at 11.0 µM -13% | at 33.0 µM 1%
active: at 100.0 µM 88%

C[N+](C)(C)CC1CCCC(C[N+](C)(C)C)C1=O (stereo not given)
inactive: at 1.2 µM 0% | at 3.7 µM 1% | at 11.0 µM 6% | at 33.0 µM 12% | at 100.0 µM 24%

Cc1c2ccccc2cc2ccccc12
active: at 11.0 µM 82% | at 33.0 µM 99% | at 100.0 µM 99%
inactive: at 1.2 µM 9% | at 3.7 µM 29%

COc1cc2ccccc2c2cc([N+](=O)[O-])oc12
inactive: at 1.2 µM -8% | at 3.7 µM -6% | at 11.0 µM 4% | at 33.0 µM 19% | at 100.0 µM 24%

C[N+]1(CCCl)CC[N+](C)(CCCl)CC1 (stereo not given)
active: at 100.0 µM 95%
inactive: at 1.2 µM -3% | at 3.7 µM -2% | at 11.0 µM 3% | at 33.0 µM 32%

CC1=C2C(=C[C@@](C)(CO)[C@@H]2O)C(=O)[C@](C)(O)C12CC2
inactive: at 1.2 µM -5% | at 3.7 µM -8% | at 11.0 µM -10% | at 33.0 µM -13% | at 100.0 µM -5%

O=S(=O)(O)c1ccc(Cl)cc1.[Cd]
inactive: at 1.2 µM -18% | at 3.7 µM -17% | at 11.0 µM -6% | at 33.0 µM 8% | at 100.0 µM 20%
